# Measured values from PubChem BioAssay (Tox21).
# Unmarked numbers belong to inactive results. Inconclusive results are not listed. Entries that show only a call come without a potency. Activity calls are given as the source filed them. Unless noted, the call rests on the fitted dose curve; in most records, active means well fitted curve in the direction sought with a large enough effect in the repeat runs; inconclusive means weak or mixed curves; inactive means no such curve, though single readings can be large; an effect the other way counts as inactive or inconclusive.
# Assays:
# [1] = qHTS assay to identify small molecule agonists of the estrogen receptor alpha (ER-alpha) signaling pathway in the presence of an antagonist - cell viability counter screen (AID 1259386);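 further: cells exposed to compounds for 22 h at 37 °C before the viability read; nearly all actives have a fitted effect of over 30% in size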; further: potency means the concentration at half of the fitted maximal effect
# Outline: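 The test measures whether compounds kill ER-alpha reporter cells (VM7Luc4E2) under antagonist co-treatment (ICI-182,780, 10.0nM). Fluorescence from CellTiter-Fluor is read after a 22hr exposure.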
# [2] = target: Progesterone receptor (Homo sapiens) (UniProt P06401); test: qHTS assay to identify small molecule agonists of the progesterone receptor (PR) signaling pathway (AID 1346784; calls by dose curve; further: nearly all actives have a fitted effect of over 30% in size)
# Chain of Progesterone receptor (Homo sapiens) (P06401 whole entry, looked up): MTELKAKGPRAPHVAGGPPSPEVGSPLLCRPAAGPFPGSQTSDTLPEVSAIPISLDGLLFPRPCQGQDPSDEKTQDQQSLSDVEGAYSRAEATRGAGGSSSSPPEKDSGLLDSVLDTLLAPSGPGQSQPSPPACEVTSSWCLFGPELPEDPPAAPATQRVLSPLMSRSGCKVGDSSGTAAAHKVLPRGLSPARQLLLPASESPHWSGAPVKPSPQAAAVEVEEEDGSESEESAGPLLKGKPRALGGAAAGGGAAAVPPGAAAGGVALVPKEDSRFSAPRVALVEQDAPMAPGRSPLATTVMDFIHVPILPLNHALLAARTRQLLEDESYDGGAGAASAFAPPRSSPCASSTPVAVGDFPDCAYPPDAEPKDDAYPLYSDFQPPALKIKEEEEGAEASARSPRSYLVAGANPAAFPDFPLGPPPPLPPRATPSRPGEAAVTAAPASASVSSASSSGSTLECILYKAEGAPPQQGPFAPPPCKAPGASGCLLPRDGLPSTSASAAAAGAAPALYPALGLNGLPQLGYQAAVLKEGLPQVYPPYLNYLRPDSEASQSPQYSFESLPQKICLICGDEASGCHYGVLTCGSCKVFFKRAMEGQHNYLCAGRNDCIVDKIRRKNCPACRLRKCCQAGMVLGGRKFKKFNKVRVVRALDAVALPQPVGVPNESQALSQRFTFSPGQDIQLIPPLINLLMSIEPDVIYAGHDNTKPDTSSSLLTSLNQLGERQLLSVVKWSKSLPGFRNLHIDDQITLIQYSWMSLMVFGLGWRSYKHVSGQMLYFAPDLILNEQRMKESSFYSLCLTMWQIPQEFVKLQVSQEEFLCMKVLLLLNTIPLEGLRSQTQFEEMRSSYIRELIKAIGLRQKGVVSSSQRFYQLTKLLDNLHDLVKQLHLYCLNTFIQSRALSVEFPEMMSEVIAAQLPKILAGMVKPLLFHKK
# Outline: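 Compounds were tested for PR agonism in HEK 293T cells bearing a beta-lactamase gene under UAS control. Treatment lasted 16 hr at 37C; signal came from fluorescence of a FRET substrate.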
# [3] = target: Progesterone receptor (Homo sapiens) (UniProt P06401); test: qHTS assay to identify small molecule antagonists of the progesterone receptor (PR) signaling pathway (AID 1346795; active means well fitted inhibition curve with a large enough effect in the signal ratio in the repeat runs, not every such curve was filed as active; the % refers to the signal ratio; further: potency means the concentration at half of the fitted maximal effect)
# Outline: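 In HEK293T cells bearing the PR-UAS-bla reporter, compound effects on promegestone-driven (1 nM) beta-lactamase expression are assessed after 16 hr using a fluorescent FRET substrate incubated 2 hr at room temperature.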
# [4] = qHTS assay to identify small molecule antagonists of the progesterone receptor (PR) signaling pathway - cell viability counter screen (AID 1346798); further: nearly all actives have a fitted effect of over 50% in size; further: potency means the concentration at half of the fitted maximal effect
# Outline: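 Following a 4 hr attachment, PR-UAS-bla HEK293T cells in charcoal-stripped FBS medium were exposed to compounds with R5020 for 16 hr; CellTiter-Glo was added and luminescence read after 30 min at room temperature.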
# [5] = qHTS assay to identify small molecule agonists of the progesterone receptor (PR) signaling pathway - cell viability counter screen (AID 1346799; calls by dose curve; further: nearly all actives have a fitted effect of over 45% in size; further: potency means the concentration at half of the fitted maximal effect)
# Outline: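 Here, 3,000 PR-UAS-bla HEK293T cells per well were treated with compounds for 16 hr after a 6 hr preincubation at 37C and 5% CO2; cell viability is the CellTiter-Glo luminescence signal.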
# [6] = qHTS assay to identify small molecule agonists of the TGF-beta/Smad signaling pathway (AID 1346859; active means well fitted activation curve with a large enough effect in the signal ratio in the repeat runs, not every such curve was filed as active; the % refers to the signal ratio; further: series mostly up to about 77 µM)
# Outline: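 Each well held 4,000 SBE-bla HEK 293T cells incubated overnight before compound addition; 5 hr later the cleavable FRET substrate went on for 2 hr at room temperature, and fluorescence was read at two emissions.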
# [7] = target: Thyrotropin-releasing hormone receptor (Homo sapiens) (UniProt P34981); test: qHTS assay to identify small molecule antagonists of the thyrotropin-releasing hormone receptor (TRHR) signaling pathway (AID 1346877; active means well fitted inhibition curve with a large enough effect in the repeat runs, not every such curve was filed as active; further: series mostly up to about 51 µM)
# Chain of Thyrotropin-releasing hormone receptor (Homo sapiens) (P34981 whole entry, looked up): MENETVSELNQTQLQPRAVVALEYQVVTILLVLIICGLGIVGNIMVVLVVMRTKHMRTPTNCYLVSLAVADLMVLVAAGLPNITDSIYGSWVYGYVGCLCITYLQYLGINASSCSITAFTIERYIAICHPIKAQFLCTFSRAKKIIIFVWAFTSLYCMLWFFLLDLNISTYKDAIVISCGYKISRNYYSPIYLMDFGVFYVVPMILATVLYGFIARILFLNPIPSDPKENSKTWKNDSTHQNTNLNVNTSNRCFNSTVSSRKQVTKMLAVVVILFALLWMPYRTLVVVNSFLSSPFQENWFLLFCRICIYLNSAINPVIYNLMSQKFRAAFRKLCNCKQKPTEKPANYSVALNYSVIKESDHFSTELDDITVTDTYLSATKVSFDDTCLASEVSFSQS
# Outline: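 Overnight-plated (18 h, 37 °C) HEK293 cells expressing TRHR were dye-loaded 2 h, treated with compound, then stimulated with TRH at 1 nM final. Fluorescence intensity was captured every second for 3 min.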
# [8] = target: Thyrotropin-releasing hormone receptor (Homo sapiens) (UniProt P34981); test: qHTS assay to identify small molecule agonists of the thyrotropin-releasing hormone receptor (TRHR) signaling pathway (AID 1346891; calls by dose curve; further: series mostly up to about 58 µM)
# Outline: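 Screening of agonists relied on calcium signalling in HEK293 cells expressing human TRHR: dye loading 2 h at 37 °C preceded compound addition and a 3-min fluorescence time course.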
# [9] = Human pregnane X receptor (PXR) small molecule agonists, qHTS cell viability counter screen (AID 1346977); further: nearly all actives have a fitted effect of over 50% in size; further: potency means the concentration at half of the fitted maximal effect
# Outline: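 Tox21 qHTS format; PXR-Luc HepG2, 2,000/well, charcoal-stripped FBS 5%. Cpd exposure 24hr. Read: CellTiter-Fluor fluorescence, multiplexed with luciferase.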
# [10] = Caspase-3/7 induction in CHO-K1 cells by small molecules, qHTS cell viability counter screen (AID 1346979); further: nearly all actives have a fitted effect of over 35% in size; further: potency means the concentration at half of the fitted maximal effect
# Outline: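 CellTiter-Fluor viability check, qHTS format: wild-type CHO-K1, 16hr compound treatment, 1hr reagent incubation, fluorescence read.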
# [11] = Caspase-3/7 induction in CHO-K1 cells by small molecules, qHTS assay (AID 1346980); further: nearly all actives have a fitted effect of over 15% in size; further: potency means the concentration at half of the fitted maximal effect
# Outline: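 Wild-type CHO-K1 cells exposed to compounds for 17hr at 37 C, 5% CO2. Caspase-3/7 activity then measured by Caspase-Glo 3/7 luminescence after 30min at room temperature.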
# [12] = Caspase-3/7 induction in HepG2 cells by small molecules, qHTS cell viability counter screen (AID 1346981); further: series mostly up to about 92 µM; nearly all actives have a fitted effect of over 30% in size
# Outline: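 Treatment of HepG2 cells with DMSO-delivered compounds ran 16 hr at 37 C following a 5-hr pre-incubation of 2,000 cells/well. CellTiter-Fluor fluorescence, read after 1 hr, served as the viability measure in a qHTS format.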
# [13] = target: Nuclear receptor subfamily 1 group I member 2 (Homo sapiens) (UniProt O75469); test: Human pregnane X receptor (PXR) small molecule agonists, qHTS assay (AID 1346982); further: nearly all actives have a fitted effect of over 35% in size; further: potency means the concentration at half of the fitted maximal effect
# Chain of Nuclear receptor subfamily 1 group I member 2 (Homo sapiens) (O75469 whole entry, looked up): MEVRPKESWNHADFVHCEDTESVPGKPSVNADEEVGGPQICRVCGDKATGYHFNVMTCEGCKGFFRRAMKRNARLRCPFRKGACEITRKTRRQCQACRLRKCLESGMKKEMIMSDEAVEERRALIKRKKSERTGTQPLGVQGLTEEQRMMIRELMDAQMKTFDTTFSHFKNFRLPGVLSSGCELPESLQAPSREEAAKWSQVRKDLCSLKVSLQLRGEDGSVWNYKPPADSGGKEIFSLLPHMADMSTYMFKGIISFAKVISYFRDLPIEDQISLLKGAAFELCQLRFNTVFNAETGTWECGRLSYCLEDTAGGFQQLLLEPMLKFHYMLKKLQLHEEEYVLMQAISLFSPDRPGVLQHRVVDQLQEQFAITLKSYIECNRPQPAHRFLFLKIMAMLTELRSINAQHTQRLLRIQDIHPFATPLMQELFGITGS
# Outline: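 Stable HepG2 line reporting PXR-mediated CYP3A4 expression via luciferase. Treatment: 24 hr with compounds in DMSO at 37 C. Detection: ONE-Glo luminescence.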
# [14] = target: Nuclear receptor subfamily 1 group I member 2 (Rattus norvegicus) (UniProt Q9R1A7); test: Rat pregnane X receptor (rPXR) activation by small molecules, qHTS assay (AID 1346983); conditions: rPXR luciferase reporter cells, One-Glo luminescence, 24 h; max activation: active compounds read high; further: nearly all actives have a fitted effect of over 20% in size
# Chain of Nuclear receptor subfamily 1 group I member 2 (Rattus norvegicus) (Q9R1A7 whole entry, looked up): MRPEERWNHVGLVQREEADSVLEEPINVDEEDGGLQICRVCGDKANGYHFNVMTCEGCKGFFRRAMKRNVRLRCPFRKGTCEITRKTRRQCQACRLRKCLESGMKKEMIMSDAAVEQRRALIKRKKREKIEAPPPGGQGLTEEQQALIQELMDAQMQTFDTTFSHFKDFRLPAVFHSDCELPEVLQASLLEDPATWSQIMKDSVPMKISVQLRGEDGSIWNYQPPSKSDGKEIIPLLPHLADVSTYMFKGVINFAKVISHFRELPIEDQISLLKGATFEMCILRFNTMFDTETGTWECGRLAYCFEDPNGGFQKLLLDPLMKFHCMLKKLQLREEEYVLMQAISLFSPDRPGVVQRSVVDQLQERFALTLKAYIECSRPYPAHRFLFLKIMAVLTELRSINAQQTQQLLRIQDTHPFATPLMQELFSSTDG
# Outline: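 Cell-based rPXR activation assay: rPXR cells, 2,000 per well, rested 5hr at 37 C, then exposed to compounds in DMSO for 24 hr at 37 C. Luciferase activity read by One-Glo luminescence after 30 min at room temperature.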
# [15] = target: Nuclear receptor subfamily 1 group I member 2 (Homo sapiens) (UniProt O75469); test: CYP3A4 induction through human pregnane X receptor (PXR) by small molecules, qHTS assay (AID 1346984); further: nearly all actives have a fitted effect of over 40% in size
# Outline: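 After 24 h at 37C with compound, DPX-2 cells (HepG2, co-transfected PXR response element and CYP3A4 promoter-luciferase) got 3uM final P450-Glo Luciferin-IPA for 3 h; One-Glo luminescence followed.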
# [16] = target: Nuclear receptor subfamily 1 group I member 2 (Homo sapiens) (UniProt O75469); test: Human pregnane X receptor (PXR) activation by small molecules, qHTS assay (AID 1346985); further: nearly all actives have a fitted effect of over 40% in size
# Outline: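 DPX-2 cells (HepG2 co-transfected with a PXR response element and a CYP3A4-promoter luciferase construct) were seeded at 2,000 per well, rested 5 hr at 37C, then exposed to DMSO-dissolved compounds for 24 hr. Activation was read as luciferase luminescence.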
# [17] = target: Cytochrome P450 2D6 (Homo sapiens) (UniProt P10635); test: Cytochrome P450 Family 2 Subfamily D Member 6 (CYP2D6) small molecule antagonists: luciferase reporter qHTS assay (AID 1671196); further: nearly all actives have a fitted effect of over 50% in size; further: potency means the concentration at half of the fitted maximal effect
# Chain of Cytochrome P450 2D6 (Homo sapiens) (P10635 whole entry, looked up): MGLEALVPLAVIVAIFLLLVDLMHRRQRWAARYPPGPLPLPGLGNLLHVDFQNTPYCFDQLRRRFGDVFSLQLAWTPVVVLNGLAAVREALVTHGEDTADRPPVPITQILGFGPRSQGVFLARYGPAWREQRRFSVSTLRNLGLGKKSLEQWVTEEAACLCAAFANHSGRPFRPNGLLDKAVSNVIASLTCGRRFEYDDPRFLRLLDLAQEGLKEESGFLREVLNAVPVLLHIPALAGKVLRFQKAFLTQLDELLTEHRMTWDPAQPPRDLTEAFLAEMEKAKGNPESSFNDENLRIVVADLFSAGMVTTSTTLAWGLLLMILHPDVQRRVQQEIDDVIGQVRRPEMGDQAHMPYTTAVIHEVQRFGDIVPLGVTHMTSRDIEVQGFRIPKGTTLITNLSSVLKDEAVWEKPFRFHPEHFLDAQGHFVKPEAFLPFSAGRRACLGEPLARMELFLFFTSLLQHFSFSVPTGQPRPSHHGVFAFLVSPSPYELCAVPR
# Outline: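 Chemicals tested for interference with CYP2D6 activity; proluciferin substrate, NADPH regeneration, 1 h at room temperature, luminescent detection.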
# [18] = qHTS assay to identify small molecule antagonists of the TGF-beta/Smad signaling pathway - cell viability counter screen (AID 1346824); further: nearly all actives have a fitted effect of over 50% in size
# Outline: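 SBE-bla HEK 293T cells, incubated overnight, then compound plus 0.25 ng/mL TGF-beta1 (stock added) for 5 hr at 37 C. Viability was read in the same wells by CellTiter-Glo luminescence after 30 min at room temperature.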
# [19] = qHTS assay to identify small molecule agonists of the TGF-beta/Smad signaling pathway - cell viability counter screen (AID 1346829); further: nearly all actives have a fitted effect of over 45% in size; further: potency means the concentration at half of the fitted maximal effect
# Outline: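 HEK 293T SBE-bla line, 5 hr compound exposure at 37 C, multiplexed CellTiter-Glo viability read by luminescence.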
# [20] = Caspase-3/7 induction in HepG2 cells by small molecules, qHTS assay (AID 1346978); further: nearly all actives have a fitted effect of over 15% in size
# Outline: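 Wild-type HepG2 cells, 2,000/well, settled 5 hr at 37 C and 5% CO2, then compound-treated for 17 hr; caspase-3/7 activity read by luminescent Caspase-Glo 3/7 after 30 min at room temperature.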
SMILES,Potency [1],Potency [2],Potency [3],Potency [4],Potency [5],Potency [6],Potency [7],Potency [8],Potency [9],Potency [10],Potency [11],Potency [12],Potency [13],max activation [14],Potency [15],Potency [16],Potency [17],Potency [18],Potency [19],Potency [20]
COc1cc(/C=C/C(=O)O[C@H]2CC[C@]34C[C@]35CC[C@]3(C)[C@@H]([C@H](C)CCC=C(C)C)CC[C@@]3(C)[C@@H]5CC[C@H]4C2(C)C)ccc1O,inactive,inactive,inactive,inactive,inactive,inactive,inactive,inactive,inactive,inactive,inactive,inactive,inactive,-10.7%,inactive,inactive,–,–,–,–
CCCCCCCCCCCCCCCC[N+](C)(C)CCN(Cc1ccc(OC)cc1)c1ncccn1,inactive,inactive,inactive,29.8 µM (active),21.1 µM (active),inactive,inactive,inactive,29.8 µM (active),26.6 µM (active),–,–,inactive,-2.3%,–,inactive,15.5 µM (active),–,–,–
Clc1ccc(C(Cn2ccnc2)OCc2ccc(Sc3ccccc3)cc2)c(Cl)c1 (stereo unspecified),inactive,inactive,29.8 µM (active),–,inactive,inactive,inactive,inactive,inactive,–,inactive,inactive,26.6 µM (active),–,–,–,0.389 µM (active),inactive,inactive,inactive
O=C(O)c1c(Cl)cccc1Cl,inactive,inactive,inactive,inactive,inactive,inactive,–,–,inactive,inactive,–,inactive,inactive,–,–,–,–,–,inactive,inactive
CN(C)[C@@H]1C(=O)C(C(N)=O)=C(O)[C@@]2(O)C(=O)C3=C(O)c4c(O)ccc(Cl)c4[C@@H](O)[C@H]3C[C@@H]12,inactive,inactive,inactive,inactive,inactive,–,inactive,inactive,inactive,inactive,–,inactive,inactive,-0.517%,–,inactive,inactive,–,inactive,inactive
NNc1nc(-c2ccc(N)cc2)cs1,30.6 µM (active),inactive,inactive,inactive,–,inactive,–,–,–,48.6 µM (active),–,–,–,–,–,–,71 µM (active),inactive,inactive,inactive
COc1cc(-c2nc(NC(=O)c3cc4cc(C)cc(C)c4n3CC(=O)O)sc2CCC2CCCCC2)c(OC)cc1Cl,inactive,inactive,12.5 µM (active),14.1 µM (active),11.2 µM (active),–,–,–,31.5 µM (active),19.9 µM (active),56 µM (active),–,28.1 µM (active),–,–,–,–,–,28.3 µM (active),–
Cc1cccc(N(C)C(=S)Oc2ccc3c(c2)C2CCC3C2)c1 (stereo unspecified),inactive,inactive,15 µM (active),–,inactive,inactive,inactive,inactive,inactive,–,inactive,inactive,11.9 µM (active),–,–,–,–,inactive,inactive,inactive
CCC(C)(C)C1CCCCC1OC(C)=O (stereo unspecified),inactive,inactive,inactive,inactive,inactive,inactive,inactive,inactive,inactive,inactive,inactive,inactive,inactive,–,–,–,–,–,inactive,–
